A number with no mark means an inactive call. Activity calls are given as the source filed them.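 Rule for the calls, unless noted: active = at least 20% inhibition of 6-phosphogluconate dehydrogenase activity; inactive = the rest.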
Key:
[1] = stimulators of insulin release from INS-1E, primary screen, cell-based, 5 mM glucose, NPC library (AID 1117329;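 active = compound raises insulin release from rat beta cells at 5 mM glucose, no numeric limit stated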; note: reference of the scale not given here); settings: rat INS-1E insulin secretion, at 10 µM, hits give high values
[2] = growth inhibition of GSK3B-pretreated HCT116 cells – cell-based, CellTiter-Glo, 0.2 to 20 µM (AID 1117336;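 active = compounds lowering colon cancer cell viability after pretreatment blocking the GSK3B kinase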); settings: HCT116 viability after GSK3B inhibitor, at 20 µM, hits give high values
[3] = inhibition of endothelial tube formation, primary screen, imaging, VEGF stimulated, CD31 staining, tube area, NPC library (AID 1117340;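 active = compound that reduces growth-factor-driven endothelial tube area in a mixed cell culture, no cutoff stated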); settings: VEGF-stimulated ADSC/ECFC co-culture, at 10 µM, hits give high values
[4] = glucagon-like peptide 1 release enhancers, primary assay, NCI-H716 cell line, NPC library (AID 1117341;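 active = compound raises GLP1 secretion from the human gut endocrine cells, with no numeric limit stated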; note: reference of the scale not given here); settings: NCI-H716 cells, at 10 µM, hits give high values
[5] = HCT116 colon cancer cell growth inhibition, primary screen, CellTiter-Glo luminescence, NPC library (AID 1117342;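 active = compounds that lower survival of HCT116 colon cancer cells in the luminescence readout, no numeric limit stated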); settings: at 20 µM (top of the series)
[6] = CellTiter-Glo luminescent readout of SW480 viability loss, NPC library primary (AID 1117343;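 active = compounds that lower viability of the colon cancer cells in the luminescence readout, with no numeric limit stated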); settings: CellTiter-Glo luminescence; at 20 µM (top of the series)
[7] = decreased DLD-1 cellular survival, CellTiter-Glo luminescent readout, NPC compound collection, primary HTS (AID 1117346;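 active = compounds that lower survival of DLD-1 colon cancer cells in the luminescence readout, no cutoff given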); settings: DLD-1 viability, CellTiter-Glo luminescence; at 20 µM (top of the series)
[8] = target: 6-phosphogluconate dehydrogenase, decarboxylating (Homo sapiens) (UniProt P52209); test: 6PGD enzyme inhibitors, primary screen, biochemical, human, recombinant enzyme, NADPH absorbance (AID 1159550); settings: recombinant 6PGD, NADPH absorbance 341 nm; at 10 µM; hits give high values
Sequence of 6-phosphogluconate dehydrogenase, decarboxylating (Homo sapiens) (P52209 whole entry, looked up): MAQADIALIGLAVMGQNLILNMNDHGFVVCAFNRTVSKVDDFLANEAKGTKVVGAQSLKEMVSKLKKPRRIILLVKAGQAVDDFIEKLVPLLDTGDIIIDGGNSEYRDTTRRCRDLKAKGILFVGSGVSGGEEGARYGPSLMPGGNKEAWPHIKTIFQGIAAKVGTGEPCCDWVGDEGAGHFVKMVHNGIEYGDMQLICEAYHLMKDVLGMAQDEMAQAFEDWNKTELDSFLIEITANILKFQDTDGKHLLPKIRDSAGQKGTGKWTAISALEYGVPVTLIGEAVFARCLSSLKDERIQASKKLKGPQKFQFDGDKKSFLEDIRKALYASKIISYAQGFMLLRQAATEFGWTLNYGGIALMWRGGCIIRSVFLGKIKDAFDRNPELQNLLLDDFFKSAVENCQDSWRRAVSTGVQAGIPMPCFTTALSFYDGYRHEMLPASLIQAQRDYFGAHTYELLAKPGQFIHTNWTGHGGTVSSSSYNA

Q: With `CC(=O)OCC(=O)[C@@]1(O)[C@H](C)C[C@H]2[C@@H]3CCC4=CC(=O)C=C[C@]4(C)[C@@]3(F)[C@@H](O)C[C@@]21C` as the molecule, how does the insulin secretion stimulation [1] read?
A: 0.55%

Q: And the viability decrease [2]?
A: 10.3%

Q: And the tube area decrease [3]?
A: -13.1%

Q: What about the GLP1 secretion stimulation [4] of the same molecule?
A: 4%

Q: What about the inhibition of viability [5] of the same molecule?
A: 7.2%

Q: What about the viability decrease (inhibition) [6] of the same molecule?
A: 32.2%

Q: And the viability decrease (inhibition) [7]?
A: -4.9%

Q: And the inhibition [8]?
A: -7.66%

Q: For `COc1cc(N)c(Cl)cc1C(=O)NC1CCN(Cc2ccccc2)CC1`, which insulin secretion stimulation [1] is on record?
A: 9.3%

Q: What about the viability decrease [2] of the same molecule?
A: -6.7%

Q: And the tube area decrease [3]?
A: 5.3%

Q: And the GLP1 secretion stimulation [4]?
A: -0.7%

Q: And the inhibition of viability [5]?
A: 38.2%

Q: What about the viability decrease (inhibition) [6] of the same molecule?
A: 26.2%

Q: And the viability decrease (inhibition) [7]?
A: 6.4%

Q: What about the inhibition [8] of the same molecule?
A: -7.99%

Q: For `Nc1cc(-c2ccncc2)c[nH]c1=O`, which insulin secretion stimulation [1] is on record?
A: 0.4%

Q: And the viability decrease [2]?
A: -33.1%

Q: And the tube area decrease [3]?
A: -25.6%

Q: What about the GLP1 secretion stimulation [4] of the same molecule?
A: 0%

Q: And the inhibition of viability [5]?
A: -3.67%

Q: And the viability decrease (inhibition) [6]?
A: 15%

Q: And the viability decrease (inhibition) [7]?
A: -7.5%

Q: And the inhibition [8]?
A: -7.06%

Q: With `C[C@]12CCC(=O)C=C1CC[C@@H]1[C@@H]2[C@@H](O)C[C@@]2(C)[C@H]1CC[C@]2(O)C(=O)COP(=O)(O)O` as the molecule, how does the insulin secretion stimulation [1] read?
A: 1.8%

Q: And the viability decrease [2]?
A: -2.5%

Q: What about the tube area decrease [3] of the same molecule?
A: -8.4%

Q: What about the GLP1 secretion stimulation [4] of the same molecule?
A: -1%

Q: And the inhibition of viability [5]?
A: -7.2%

Q: What about the viability decrease (inhibition) [6] of the same molecule?
A: -5.9% (active)

Q: What about the viability decrease (inhibition) [7] of the same molecule?
A: -10.7%

Q: And the inhibition [8]?
A: 7.31%

Q: For `CC(=O)OCC(=O)[C@H]1CC[C@H]2[C@@H]3CCC4=CC(=O)CC[C@]4(C)[C@H]3CC[C@]12C`, which insulin secretion stimulation [1] is on record?
A: 0.3%

Q: What about the viability decrease [2] of the same molecule?
A: 0.8%

Q: And the tube area decrease [3]?
A: -2.5%

Q: What about the GLP1 secretion stimulation [4] of the same molecule?
A: -0.6%

Q: And the inhibition of viability [5]?
A: 34.5%

Q: And the viability decrease (inhibition) [6]?
A: 1.2%

Q: What about the viability decrease (inhibition) [7] of the same molecule?
A: -9.6%

Q: What about the inhibition [8] of the same molecule?
A: 2.51%

Q: With `CC[C@]12CCCN3CCc4c(n(c5ccccc45)C(=O)C1)[C@@H]32` as the molecule, how does the insulin secretion stimulation [1] read?
A: 0.1%

Q: And the viability decrease [2]?
A: -29%

Q: And the tube area decrease [3]?
A: 100% (active)

Q: What about the GLP1 secretion stimulation [4] of the same molecule?
A: 7.7%

Q: What about the inhibition of viability [5] of the same molecule?
A: 35.7%

Q: And the viability decrease (inhibition) [6]?
A: 60% (active)

Q: And the viability decrease (inhibition) [7]?
A: 66.2% (active)

Q: What about the inhibition [8] of the same molecule?
A: -5.24%

Q: Which insulin secretion stimulation [1] does the source give for `Oc1ccc(Cl)cc1Cc1cc(Cl)ccc1O` here?
A: -0.9%

Q: And the viability decrease [2]?
A: 100% (active)

Q: And the tube area decrease [3]?
A: 109% (active)

Q: What about the GLP1 secretion stimulation [4] of the same molecule?
A: 30.9% (active)

Q: And the inhibition of viability [5]?
A: 102% (active)

Q: And the viability decrease (inhibition) [6]?
A: -50.4% (active)

Q: What about the viability decrease (inhibition) [7] of the same molecule?
A: 105% (active)

Q: And the inhibition [8]?
A: -8.92%

Q: What does the source list for `Nc1ncnc2c1ncn2[C@@H]1O[C@H](COP(=O)(O)O)[C@@H](O)[C@H]1O`?
A: insulin secretion stimulation [1]: 0.05%; viability decrease [2]: -14.7%; tube area decrease [3]: -5.6%; GLP1 secretion stimulation [4]: 4%; inhibition of viability [5]: -14.3%; viability decrease (inhibition) [6]: 73.2% (active); viability decrease (inhibition) [7]: -4.1%; inhibition [8]: -8.33%

Q: For `Nc1c2c(nc3ccccc13)CCCC2O` (stereo not drawn), which insulin secretion stimulation [1] is on record?
A: 11.8%

Q: And the viability decrease [2]?
A: 5.9%

Q: And the tube area decrease [3]?
A: 16.1%

Q: And the GLP1 secretion stimulation [4]?
A: 8.3%

Q: And the inhibition of viability [5]?
A: 3.6%

Q: What about the viability decrease (inhibition) [6] of the same molecule?
A: 26.9%

Q: And the viability decrease (inhibition) [7]?
A: -22.2%

Q: And the inhibition [8]?
A: 7.08%

Q: With `O=C(O)[C@@H](O)[C@H](O)[C@H](O)[C@@H](O)C(=O)O` as the molecule, how does the insulin secretion stimulation [1] read?
A: 3.6%

Q: What about the viability decrease [2] of the same molecule?
A: -8.4%

Q: And the tube area decrease [3]?
A: 23.5%

Q: And the GLP1 secretion stimulation [4]?
A: -1.9%

Q: What about the inhibition of viability [5] of the same molecule?
A: 1.7%

Q: And the viability decrease (inhibition) [6]?
A: 57.2% (active)

Q: And the viability decrease (inhibition) [7]?
A: -6.1%

Q: What about the inhibition [8] of the same molecule?
A: 3.91%

Q: What does the source list for `CC(=O)[C@@]1(O)CC[C@H]2[C@@H]3C[C@H](C)C4=CC(=O)C=C[C@]4(C)[C@@]3(F)[C@@H](O)C[C@@]21C`?
A: insulin secretion stimulation [1]: -1.1%; viability decrease [2]: -45.9%; tube area decrease [3]: -16%; GLP1 secretion stimulation [4]: -0.3%; inhibition of viability [5]: -1.33%; viability decrease (inhibition) [6]: -18.3%; viability decrease (inhibition) [7]: -7.2%; inhibition [8]: 15.2%

Q: Which results are given for `O=c1cc(CO)occ1O`?
A: insulin secretion stimulation [1]: -1.3%; viability decrease [2]: -8.3%; tube area decrease [3]: -7.1%; GLP1 secretion stimulation [4]: 1.9%; inhibition of viability [5]: -7%; viability decrease (inhibition) [6]: 38.7%; viability decrease (inhibition) [7]: 10.8%; inhibition [8]: 6.93%

Q: What does the source list for `OCC(O)CN1CCN(c2ccccc2)CC1` (stereo not drawn)?
A: insulin secretion stimulation [1]: 0.6%; viability decrease [2]: -6.6%; tube area decrease [3]: -0.2%; GLP1 secretion stimulation [4]: -1.1%; inhibition of viability [5]: 4.03%; viability decrease (inhibition) [6]: 29%; viability decrease (inhibition) [7]: -12.9%; inhibition [8]: 8.41%

Q: With `O=C1O[C@H](CO)[C@@H](O)[C@H](O)[C@H]1O` as the molecule, how does the insulin secretion stimulation [1] read?
A: 1.8%

Q: And the viability decrease [2]?
A: -0.7%

Q: And the tube area decrease [3]?
A: -3.8%

Q: And the GLP1 secretion stimulation [4]?
A: -2.6%

Q: What about the inhibition of viability [5] of the same molecule?
A: 14.6%

Q: What about the viability decrease (inhibition) [6] of the same molecule?
A: 31.1%

Q: What about the viability decrease (inhibition) [7] of the same molecule?
A: 20%

Q: What about the inhibition [8] of the same molecule?
A: -9.11%

Q: With `CC1(C)O[C@@H]2C[C@H]3[C@@H]4CCC5=CC(=O)CC[C@]5(C)[C@@]4(F)[C@@H](O)C[C@]3(C)[C@]2(C(=O)CCl)O1` as the molecule, how does the insulin secretion stimulation [1] read?
A: -0.7%

Q: What about the viability decrease [2] of the same molecule?
A: -39%

Q: And the tube area decrease [3]?
A: 10.2%

Q: And the GLP1 secretion stimulation [4]?
A: -1.7%

Q: What about the inhibition of viability [5] of the same molecule?
A: -4.27%

Q: What about the viability decrease (inhibition) [6] of the same molecule?
A: 9.4%

Q: What about the viability decrease (inhibition) [7] of the same molecule?
A: -22.2%

Q: What about the inhibition [8] of the same molecule?
A: 12.4%

Q: With `Oc1c(Br)cc(Br)c2cccnc12` as the molecule, how does the insulin secretion stimulation [1] read?
A: 2.4%

Q: And the viability decrease [2]?
A: 113% (active)

Q: And the tube area decrease [3]?
A: 108% (active)

Q: What about the GLP1 secretion stimulation [4] of the same molecule?
A: 4.3%

Q: And the inhibition of viability [5]?
A: 96.7% (active)

Q: And the viability decrease (inhibition) [6]?
A: 153% (active)

Q: What about the viability decrease (inhibition) [7] of the same molecule?
A: 99.7% (active)

Q: What about the inhibition [8] of the same molecule?
A: 4.35%

Reference: PubChem BioAssay
